Compound activity from PubChem BioAssay.
TDP1 inh – qHTS Assay for Inhibitors of Tyrosyl-DNA Phosphodiesterase (TDP1); 350,000 compounds, 0.28% hits; Potency, µM (top dose mostly 130 µM), inactives show at the top dose activity change, negative = inhibition, usual class: inhibitors; Tyrosyl-DNA phosphodiesterase 1 (Homo sapiens), Q9NUW8; recombinant TDP1, AlphaScreen DNA substrate cleavage; also: potency is read from the fitted curve at half-maximal effect; % is scaled to controls: 0 for no effect and ±100 for the full control effect; nearly all actives have a fitted effect of over 40% in size
Target sequence (Q9NUW8 whole entry, looked up): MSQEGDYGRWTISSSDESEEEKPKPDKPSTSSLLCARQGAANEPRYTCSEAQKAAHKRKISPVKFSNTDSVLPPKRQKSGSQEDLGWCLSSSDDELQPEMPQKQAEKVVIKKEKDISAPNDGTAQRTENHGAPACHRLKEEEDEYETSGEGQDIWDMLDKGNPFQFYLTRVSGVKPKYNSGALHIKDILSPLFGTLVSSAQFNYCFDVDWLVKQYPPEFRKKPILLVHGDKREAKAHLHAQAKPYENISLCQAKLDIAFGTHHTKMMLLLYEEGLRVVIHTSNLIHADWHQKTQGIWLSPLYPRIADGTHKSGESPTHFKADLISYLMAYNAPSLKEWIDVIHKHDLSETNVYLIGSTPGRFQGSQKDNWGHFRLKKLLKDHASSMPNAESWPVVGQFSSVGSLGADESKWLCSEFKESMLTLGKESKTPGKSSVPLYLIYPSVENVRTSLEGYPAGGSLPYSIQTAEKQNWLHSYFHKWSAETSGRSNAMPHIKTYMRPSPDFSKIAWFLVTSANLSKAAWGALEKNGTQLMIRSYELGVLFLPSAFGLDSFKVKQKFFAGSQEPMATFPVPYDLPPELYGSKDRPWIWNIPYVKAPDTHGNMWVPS
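Enzyme-compound mixtures sat 15 min at room temperature, followed by a 5 min reaction with 15 nM final substrate and 10 min with AlphaScreen beads. Recombinant human Tdp1 was used at 1 nM final.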
DT40 TDP1 no CPT – qHTS for Inhibitors of human tyrosyl-DNA phosphodiesterase 1 (TDP1): qHTS in cells in absence of CPT; DT40 Tdp1-/- hTDP1 cells, no CPT, ATP luminescence, 48 h; AID 686978, 2013; Potency, µM (highest dose often 46.2 µM), for the others: at the highest dose activity change, negative = growth inhibition, usual class: inhibitors; 420,000 compounds, 15% hits; also: potency is read from the fitted curve at half-maximal effect; % is scaled to controls: 0 for no effect and ±100 for the full control effect; nearly all actives have a fitted effect of over 55% in size
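Stably hTDP1-transfected Tdp1-null chicken DT40 cells were treated with library compounds minus camptothecin and grown for at least 48 hr at 37 °C, after which cellular ATP was quantified by luminescence.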
IL1B secr inh – qHTS for Inhibitors of Inflammasome Signaling: IL-1-beta AlphaLISA Primary Screen; THP-1 LPS/ATP IL-1B secretion, AlphaLISA, 16 h; stronger effect = lower value; activity change, % at 57.5 µM; 360,000 compounds, 4.7% hits; in the data active = activity change below about -50%; inconclusive = mostly about -30% to -49%; also: % is scaled to controls: 0 for no effect and ±100 for the full control effect
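THP-1 cells pretreated 1 hr with compounds (up to 57.5 uM final), then stimulated with LPS (250 ng/mL final) plus ATP (1.25 mM final); secreted IL-1B measured by AlphaLISA after 16 hr, decreased signal indicating inhibition.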
HepG2 viability – qHTS for Inhibitors of TGF-b: Cytotox Counterscreen; HepG2 CAGA-GFP viability, ATP luminescence, 18 h; Potency, µM (doses to about 46.1 µM), without a hit: top-dose activity change, negative = cytotoxicity, actives largely listed as cytotoxic; 410,000 compounds, 0.76% hits; also: potency is read from the fitted curve at half-maximal effect
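CellTiter-Glo luminescence gave cytotoxicity after 18 hours at 37 degrees C. The cells were HepG2 CAGA-GFP in 1% FBS DMEM, stimulated with 500 pg/mL TGF-beta after compound addition. %Activity was normalised to no-cell wells (complete cell-killing) and DMSO (no toxicity), and curves were fitted and classified.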
TGFb inhibitor – qHTS for Inhibitors of TGF-b; HepG2 CAGA-GFP TGF-b/SMAD3 reporter, GFP fluorescence, 18 h; TGF-beta stimulated, 500 pg/mL final; Potency, µM (titrated, usually from 46.1 µM), for the others: at the highest dose activity, negative = inhibition, most hits filed as inhibitors; 410,000 compounds, 1.2% hits; also: potency is read from the fitted curve at half-maximal effect; % is scaled to controls: 0 for no effect and ±100 for the full control effect; nearly all actives have a fitted effect of over 65% in size
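Inhibition was scored as loss of TGF-beta-induced (500 pg/mL final, 18 hours, 37 degrees C) GFP in HEPG2 cells carrying a CAGA-GFP reporter, in DMEM with 1% FBS. Well GFP was summed per cell; Activity was normalised to unstimulated and stimulated DMSO wells, then concentration-response fitting.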
DT40 TDP1 CPT – qHTS for Inhibitors of human tyrosyl-DNA phosphodiesterase 1 (TDP1): qHTS in cells in presence of CPT; chicken DT40 Tdp1-/-;hTDP1 cells + 20 nM CPT, ATP luminescence, 48 h; Potency, µM (titrated, usually from 46.2 µM), for the others: at the highest dose activity change, negative = growth inhibition, hits mostly inhibitors; 420,000 compounds, 12% hits; also: potency is read from the fitted curve at half-maximal effect; % is scaled to controls: 0 for no effect and ±100 for the full control effect; nearly all actives have a fitted effect of over 55% in size
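Cell growth measured by CellTiter-Glo luminescence after a minimum 48 h, 37 C compound exposure with 20 nM CPT in Tdp1-knockout DT40 cells stably expressing hTDP1, seeded 400/well; qHTS titration format.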
Numbers without * were called inactive; [ ] = another dose, or the depositor's remark. Most compounds without a hit are left out; they make up all but 18% or so of the library. Unless noted, calls follow the shape of the dose curve; as a rule, active = well fitted curve in the direction sought with a large enough effect; inconclusive = small, poorly fitted or top-dose-only effect, or another doubt; inactive = no such curve, though single readings can be large; an effect the other way counts as inactive or inconclusive.

Screening CSCc1nc2scc(-c3ccccc3)c2c(=O)[nH]1 returned TDP1 inh 3.0%, DT40 TDP1 no CPT -0.1%, IL1B secr inh -2.8, HepG2 viability 0.7%, TGFb inhibitor -13.0% and DT40 TDP1 CPT -0.2%.
Screening CCCNC(=O)CCn1c(=S)oc2ccccc21 returned DT40 TDP1 no CPT inconclusive, IL1B secr inh -12.0, HepG2 viability -2.5%, TGFb inhibitor inconclusive and DT40 TDP1 CPT 9.2µM*.
For COc1cccc(-n2nnc3c(=O)n(Cc4cccc(F)c4)cnc32)c1 the results were TDP1 inh 2.1%, DT40 TDP1 no CPT -8.1%, IL1B secr inh -54.9*, HepG2 viability -3.3%, TGFb inhibitor -23.8% and DT40 TDP1 CPT inconclusive.
Screening O=C(c1cccs1)N(Cc1cccnc1)c1nc2c(Cl)cccc2s1 returned TDP1 inh 5.2%, DT40 TDP1 no CPT inconclusive, HepG2 viability -42.2%, TGFb inhibitor 17.8µM* and DT40 TDP1 CPT -21.3%.
For CC1(C(=O)NCc2ccccc2)Cc2c(-c3ccc4c(c3)OCO4)ccnc2O1 (configuration not stated) the results were DT40 TDP1 no CPT 0.82µM*, IL1B secr inh 72.5, HepG2 viability 7.0%, TGFb inhibitor -16.4% and DT40 TDP1 CPT 0.651µM*.
For COC(=O)/C=C1\OCc2cc(OC)c(OCc3ccccc3)cc21 the results were DT40 TDP1 no CPT 20.6µM*, IL1B secr inh 2.5 and DT40 TDP1 CPT inconclusive.
`CCCC[C@@H]1C[C@H]1C(NC(=O)c1cccs1)c1ccccc1C(F)(F)F` (some centres not stated) gave TDP1 inh 2.1%.
`C=CCSC1=N/C(=C\c2cc(OCC)c(OC(C)=O)c([N+](=O)[O-])c2)C(=O)S1` gave TDP1 inh -4.7%, DT40 TDP1 no CPT inconclusive, IL1B secr inh 18.8, HepG2 viability 23.7%, TGFb inhibitor -1.9% and DT40 TDP1 CPT 16.4µM*.
`COc1ccc(OCC(=O)NC2CC(=O)N(c3cccc(OC)c3)C2)cc1` (configuration not stated) gave TDP1 inh 0.0%, DT40 TDP1 no CPT -6.0%, HepG2 viability -19.1%, TGFb inhibitor 5.5% and DT40 TDP1 CPT -1.3%.
Screening CCOc1ccc(-n2c(SC(C)C)nc3c(c2=O)SCC3)cc1 returned TDP1 inh 8.7%, DT40 TDP1 no CPT 16.4µM*, IL1B secr inh -2.3, HepG2 viability 2.2%, TGFb inhibitor inconclusive and DT40 TDP1 CPT inconclusive.
Screening O=C(CSc1ccc(Cl)cc1)OCC(=O)N1CCN(c2ccccc2)CC1 returned TDP1 inh 5.1%[0.505 µM], DT40 TDP1 no CPT -19.1%, IL1B secr inh 4.1, HepG2 viability 0.0%, TGFb inhibitor 1.0% and DT40 TDP1 CPT -8.9%.
For Oc1ccc(NCc2cccc(OCc3ccc(F)cc3)c2)cc1 the results were TDP1 inh 8.5%, DT40 TDP1 no CPT 18.4µM*, IL1B secr inh 28.9, HepG2 viability -94.6%, TGFb inhibitor inconclusive and DT40 TDP1 CPT 23.1µM*.
Screening COc1ccc(CC(=O)N2CCCC2)c(OC)c1 returned TDP1 inh 3.8%[0.0935 µM], DT40 TDP1 no CPT -7.2%, IL1B secr inh 10.0, HepG2 viability 9.9%, TGFb inhibitor 2.5% and DT40 TDP1 CPT 1.2%.
For CN(C)S(=O)(=O)c1ccc(NC(=O)/C=C/c2ccccc2Cl)cc1 the results were TDP1 inh 1.4%, DT40 TDP1 no CPT 23.1µM*, IL1B secr inh -27.2, HepG2 viability -30.3%, TGFb inhibitor inconclusive and DT40 TDP1 CPT inconclusive.
For Cc1cc(NC(=O)COC(=O)CCNS(=O)(=O)c2c(Cl)cccc2Cl)no1 the results were TDP1 inh 5.4%, DT40 TDP1 no CPT -14.5%, IL1B secr inh 0.0, HepG2 viability -1.3%, TGFb inhibitor inconclusive and DT40 TDP1 CPT -13.9%.
For c1ncc2snnc2n1 the results were DT40 TDP1 no CPT -15.4%, HepG2 viability -4.6%, TGFb inhibitor -0.2% and DT40 TDP1 CPT -15.3%.
Screening O=C(CC1NC(=O)NC1=O)Nc1ccc(Cl)cc1 (configuration not stated) returned TDP1 inh 5.0%, DT40 TDP1 no CPT 21.0%, IL1B secr inh 3.8, HepG2 viability 6.9%, TGFb inhibitor -14.4% and DT40 TDP1 CPT -19.1%.
`CC1CCCCN1C(=O)c1c([N+](=O)[O-])cnn1C` (configuration not stated) gave TDP1 inh 3.3%, DT40 TDP1 no CPT -0.5%, IL1B secr inh 6.6, HepG2 viability -0.1%, TGFb inhibitor 5.7% and DT40 TDP1 CPT -8.7%.
Cc1ccc(S(=O)(=O)NCCCN2CCCC2)cc1 was read as DT40 TDP1 no CPT 1.2%, IL1B secr inh 10.5, HepG2 viability -5.5%, TGFb inhibitor -10.6% and DT40 TDP1 CPT -13.6%.
Screening CCC1CCCCN1CCCNC(=O)CSc1nc2nc(C)c(Cc3ccc(C)cc3)c(C)n2n1 (configuration not stated) returned TDP1 inh 3.5%, DT40 TDP1 no CPT inconclusive, IL1B secr inh inconclusive, HepG2 viability -20.8%, TGFb inhibitor 8.4% and DT40 TDP1 CPT 23.1µM*.
CC1CN(S(=O)(=O)c2ccc(NC(=O)c3cc(-c4ccccc4O)n[nH]3)cc2)CC(C)O1 (configuration not stated) was read as TDP1 inh 6.2%, DT40 TDP1 no CPT inconclusive, IL1B secr inh -50.9*, HepG2 viability -27.3%, TGFb inhibitor inconclusive and DT40 TDP1 CPT 20.6µM*.
For Cc1ccc(NC(=O)Nc2ccc(F)c(Cl)c2)cc1 the results were TDP1 inh -2.6%, DT40 TDP1 no CPT 23.1µM*, IL1B secr inh -28.8, HepG2 viability -31.5%, TGFb inhibitor -25.7% and DT40 TDP1 CPT inconclusive.
COc1cc(C(=O)NC2CCN(Cc3ccccc3)CC2)cc(Cl)c1OC was read as DT40 TDP1 no CPT inconclusive, IL1B secr inh -13.6, HepG2 viability -30.4%, TGFb inhibitor -7.0% and DT40 TDP1 CPT inconclusive.
